Screen size: about 340,000 compounds; about 2,100 (0.62%) were called active.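 Rule for the calls: active = first-screen hits whose inhibition reached a set limit at any dose in the follow-up dose series; inconclusive = inhibition above the set first-screen limit but never retested; inactive = the rest.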 Not all results are given here. Entries with a potency or affinity are not part of this list.
molecular target: Rac GTPase-activating protein 1 (Homo sapiens) (UniProt Q9H0H5); assay: MgcRacGAP GTPase-activating activity inhibitors, confirmation, biochemical, ADP Hunter fluorescence, primary and confirmatory (AID 624330); settings: MgcRacGAP-stimulated Rac1 GTP hydrolysis, at 30 µM, hits give high values, GST-tagged Rac1 F28L mutant substrate;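 note: fluorescence reports GDP produced by GAP-driven GTP hydrolysis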
Sequence (Q9H0H5 whole entry, looked up): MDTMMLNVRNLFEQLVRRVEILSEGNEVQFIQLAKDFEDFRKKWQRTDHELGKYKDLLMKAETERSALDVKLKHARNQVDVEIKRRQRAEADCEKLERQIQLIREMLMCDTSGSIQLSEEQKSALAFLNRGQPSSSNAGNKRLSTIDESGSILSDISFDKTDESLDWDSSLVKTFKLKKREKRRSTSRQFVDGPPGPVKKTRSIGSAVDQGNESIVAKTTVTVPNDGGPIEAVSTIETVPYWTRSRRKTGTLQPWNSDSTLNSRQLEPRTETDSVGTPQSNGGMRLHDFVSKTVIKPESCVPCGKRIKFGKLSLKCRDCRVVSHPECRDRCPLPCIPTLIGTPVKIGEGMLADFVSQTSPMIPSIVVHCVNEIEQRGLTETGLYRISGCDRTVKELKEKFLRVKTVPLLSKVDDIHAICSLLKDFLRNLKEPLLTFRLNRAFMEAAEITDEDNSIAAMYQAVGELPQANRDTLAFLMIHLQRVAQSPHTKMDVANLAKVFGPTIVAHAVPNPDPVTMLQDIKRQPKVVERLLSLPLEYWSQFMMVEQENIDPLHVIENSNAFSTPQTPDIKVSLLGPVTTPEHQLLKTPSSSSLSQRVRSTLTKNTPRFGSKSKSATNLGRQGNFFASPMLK

inhibition, inactive:
Cc1ccc(C(=O)NCC(=O)Nc2ncccc2C)s1 -8.48%
Cc1ccc(C(=O)Nc2ccncc2)cc1S(=O)(=O)N1CCOCC1 5.06%
CCOc1ccc(CCN2C(=S)N([C@@H](CC(C)C)CN3CCCC3CN3C(=S)NC[C@@H]3Cc3ccc(O)cc3)C[C@@H]2Cc2ccccc2)cc1 (stereo partly specified) -2.29%
C[C@H](CO)N1C[C@H](C)[C@@H](CN(C)C(=O)c2ccccc2)OCc2cnnn2CCCC1=O 16.3%
O=C(Nc1ccccc1O)c1ccc([N+](=O)[O-])cc1 6.91%
Oc1ccccc1N=Cc1ccc[nH]1 16.7%
O=C(CN1CCOCC1)Nc1ccc(-c2nc3ccccc3[nH]2)cc1 10.7%
CC(C)C[C@@H](C(=O)O)N(Cc1cccc(CN([C@@H](CC(C)C)C(=O)O)S(C)(=O)=O)c1)S(C)(=O)=O 9.29%
CC1=C(C(=O)Nc2ccccc2C)C2(CCCC2)C(C(N)=O)C(=O)N1 (stereo unspecified) -3.29%
CCOC(=O)c1cnc2c(-c3ccccc3)cnn2c1C 8.8%
CCNC(=O)CSC1=N/C(=C\c2ccc(O)c(OCC)c2)C(=O)N1c1ccc(OC(F)F)cc1 7.81%
NC(=O)CSC1=N/C(=C\c2ccco2)C(=O)N1c1ccc(OC(F)F)cc1 9.08%
CCC(C)[C@H](NC(=O)N1CCN(C)CC1)C(=O)OC (stereo partly specified) 3.84%
Cc1ccc(C(=O)Nc2cccc(Oc3ccccc3)c2)o1 1.9%
Nc1ccc(C(=O)OCCCc2nc3ccccc3[nH]2)cc1 10%
c1ccc2[nH]c(CCCCc3nc4ccccc4[nH]3)nc2c1 7.39%
c1ccc(Cc2nc3ccccc3[nH]2)cc1 -0.91%
c1ccc2[nH]c(CCCc3nc4ccccc4[nH]3)nc2c1 -1.49%
Cc1ccc2nc(Cc3ccc(N)cc3)[nH]c2c1 6.07%
Nc1ccc(C(=O)OCCCc2nc3cc4ccccc4cc3[nH]2)cc1 14.4%
CCOCCCN(C(=O)CCC(=O)Nc1cc(C)on1)C(C(=O)NC(C)(C)C)c1ccccc1Cl (stereo unspecified) 5.98%
COc1ccc(-c2c(NC(=O)CC(C)C)n(C)c3ccccc3c2=O)cc1OC 4.25%
Cn1c(COc2ccc([N+](=O)[O-])cc2)nnc1SCC(=O)NCC1CCCO1 (stereo unspecified) 5.87%
CCN(CC)CCCNc1nc(-c2ccccc2)nc2ccccc12 17.7%
CCN(CC)CCCNc1nc2ccccc2[nH]1 7.22%
CCCCCC(O)CCCC(=O)O (stereo unspecified) 7.64%
CCCCCCCCCCCCCCC(O)C[N+](C)(CCO)CCO (stereo unspecified) 20.8%
CCOc1ccc(-n2nc3c(SCCN4CCCC4)nnc(C)c3c2C)cc1 10.3%
Oc1ccccc1Cc1c(O)ccc2ccccc12 23.7%
c1ccc2c(c1)ccc1ccccc12 -3.62%
COc1ccc(N/C=C2/Sc3ccccc3NC2=O)cc1 17.3%
FC(F)(F)c1cnc2c(c1)Nc1ccccc1S2 10.2%
c1ccc2c(c1)Nc1nccnc1S2 28.4%
COc1ccc2c(c1)S(=O)(=O)c1ccccc1N2 11.9%
Clc1cc2c(nn1)Nc1ccccc1S2 6.5%
c1ccc2c(c1)Nc1cc3ccccc3cc1S2 14.6%
Cn1c(N)c(C(=O)CSc2nnc(C3CC3)n2Cc2ccccc2)c(=O)[nH]c1=O 2.66%
N#Cc1ccc(OCC(=O)N2CCN(S(=O)(=O)c3cccc(Cl)c3)CC2)cc1 -0.69%
COc1ccc(NC(=O)CN(C)C(=O)/C=C/c2cn(-c3ccccc3)nc2-c2ccc(C)cc2)cc1 9.39%
CCOC(=O)Cc1csc(NC(=O)c2csc(C)c2)n1 9.83%
Cc1cc(OCCN2CCCC2)ccc1[N+](=O)[O-] 19.6%
CCOc1ccccc1OCCOCCN1CCN(Cc2ccccc2)CC1 26.4%
O=C(c1ccccc1)c1ccc(OCCOCCN2CCN(Cc3ccccc3)CC2)cc1 25.1%
Cc1cc(OCCN2CCC(Cc3ccccc3)CC2)ccc1[N+](=O)[O-] 22%
COc1cccc(NS(=O)(=O)c2c(C)nc3sccn3c2=O)c1 4.23%
CCc1cc(C(=O)NCC(c2ccco2)N2CCCCC2)sc1C (stereo unspecified) 5.34%
Cc1cccc(C(=O)OCC(=O)N2CCCCCC2)c1C 2.72%
CCN(C[C@H]1N[C@@](Cc2ccccc2)(C(=O)OC)[C@H]2C(=O)N(Cc3ccccc3)C(=O)[C@@H]12)C(=O)Nc1ccc(C)cc1 4.71%
CCOC(=O)c1ccc(NC(=S)N2CCC(C(N)=O)(N3CCCCC3)CC2)cc1 -1.44%
CCN(CC)CCSc1nc(O)c(Cc2ccccc2)c(=O)n1-c1ccccc1 2.56%
Cc1ccc(NC(=O)CN2CCOCC2)cc1S(=O)(=O)N1CCCCC1 7.06%
Cc1ccccc1C(=O)NCC(=O)Nc1ccc(C)c(S(=O)(=O)N2CCCCCC2)c1 -0.01%
O=C(CNCCN1CCOCC1)Nc1ccccc1Sc1ccccc1 24.9%
Cc1ccccc1NC(=O)C(=O)NCCCN1CCOCC1 4.72%
Cc1ccc(C(=O)NCCCN2CCOCC2)cc1S(=O)(=O)N1CCCCC1 1.84%
CN(C)S(=O)(=O)c1cc(NC(=O)CN2CCOCC2)ccc1Cl 2.76%
Cc1ccc(NC(=O)CCl)cc1S(=O)(=O)N1CCCCCC1 4.4%
CCN1CCN(CC(=O)Nc2ccc(Cl)c(S(=O)(=O)N(C)C)c2)CC1 28.1%
CC(Oc1cccc(Cl)c1)C(=O)N1CCN(c2ncccn2)CC1 (stereo unspecified) 3.63%
O=C(Nc1ccccc1C(=O)O)c1cc(S(=O)(=O)N2CCOCC2)cs1 3.51%
Cc1ccc(/C=N/N2CCN(C3c4ccccc4-c4ccccc43)CC2)o1 8.36%
COc1ccc(N2CCN(C(=O)c3cc4c(s3)CCCCC4)CC2)cc1 14.7%
COCCn1c(SCC(=O)N2CCCCCC2)nnc1-c1ccco1 3.7%
CCC(CNC(=O)c1c(C)nn(-c2ccccc2)c1Cl)c1ccccc1 (stereo unspecified) -0.7%
Cc1ccc(S(=O)(=O)N2CCCCC2)cc1C(=O)N(C)CCOc1ccccc1 8.29%
O=C(Cn1cnc2c(nnn2-c2ccc(F)cc2)c1=O)NCC1CCCO1 (stereo unspecified) 8.9%
COc1cc(-c2csc(CCn3nc(C)cc3C)n2)cc(OC)c1OC 4.55%
Cc1cc(C)n(CCc2nc3c4ccccc4n(CC#N)c(=O)n3n2)n1 3.22%
COC(=O)C1CCN(S(=O)(=O)Cc2ccccc2Cl)CC1 7.49%
COc1cc(OC)c(OC)cc1C#N 2.13%
COc1cc2c(cc1OC)C1(CCCC1)CNC2C (stereo unspecified) 1.49%
O=C(Nc1ccc(F)cc1)C(NC1CCCCC1)c1ccccc1 (stereo unspecified) 9.33%
COc1ccc(C2=NS(=O)(=O)N(C)C(C(=O)N3CCCCC3C)=C2)cc1 (stereo unspecified) 2.61%
COc1ccc(C(C)C)cc1S(=O)(=O)Nc1ccccn1 -2.56%
COc1ccc(N(C(=O)c2ccncc2)S(=O)(=O)c2cccs2)cc1 5.29%
COc1ccc(C(=O)N(c2ccc(OC)cc2)S(=O)(=O)c2cccs2)cc1 3.2%
O=C(Nc1ccc(-c2nc3ccccc3[nH]2)cc1)c1ccc2c(c1)OCO2 0.3%
COc1ccccc1C1C2=C(N=C3SCC(=O)N31)c1ccccc1CC2 (stereo unspecified) 7%
CCOC(=O)c1cc(-c2ccccc2)nn1CCC#N 8.67%
COc1ccc(OCc2nn3c(Cn4cnc5ccccc54)nnc3s2)cc1 19.9%
Cc1ccnc(SCc2cn3c(C)cccc3n2)n1 0.6%
COc1ccc(/C=C/C(=O)OCC(=O)NCCC2=CCCCC2)cc1OC 4.2%
COc1cc(/C=C/C(=O)OCC(=O)NC2CCS(=O)(=O)C2)ccc1OC(F)F (stereo unspecified) 2.44%
COc1cc(/C=C/C(=O)OCC(=O)NC2CCCCCCC2)ccc1O 26.5%
COc1ccc(/C=C/C(=O)OCC(=O)NC2CCS(=O)(=O)C2)cc1 (stereo unspecified) -1.92%
COc1cc(/C=C/C(=O)OCC(=O)NCCC2=CCCCC2)cc(OC)c1OC -10.3%
COc1cccc(/C=C/C(=O)OCC(=O)NCC2CCCCC2)c1OC -1.97%
CCCSCCCNC(=O)c1ccc(C)c(NC(=O)C2=C(C)OCCS2)c1 6.84%
CCC(=O)N1C(=O)CCN(C(C)=O)c2ccccc21 11.8%
COc1cccc(NC(=O)CN(C)C(=O)C(CCSC)NC(=O)c2ccco2)c1 (stereo unspecified) 1.87%
Cc1nn(C)c(=S)[nH]c1=S -2.65%
O=C(NCc1nc2ccccc2[nH]1)c1cccc(S(=O)(=O)N2CCCCC2)c1 1.53%
Cc1c(C(=O)N/N=C/c2cccnc2)sc(N)c1C#N 6.19%
COc1cc(/C=N/NC(=O)c2sc(N)c(C#N)c2C)cc(Br)c1O 11.7%
COc1ccc(C(=O)NC2=Nc3ccccc3N=C(C)C2c2ccccc2)cc1 (stereo unspecified) 0.78%
Nc1cc(N)nc(SCC(=O)N2CCN(S(=O)(=O)c3ccccc3)CC2)n1 7.76%

Reference: PubChem BioAssay AID624330 (Southern Research Specialized Biocontainment Screening …, 2012)
